Test results taken from PubChem BioAssay AID492947 (National Center for Advancing Translational Sciences (NCATS), 2010).
In all, about 330,000 compounds went through this assay and about 80 (0.02%) were called active. Where a call stands in place of a potency, no number is given. The call rests on the fitted dose curve; in most records, active means well fitted activation curve with a large enough effect; inconclusive means small, poorly fitted or top-dose-only effect; inactive means flat fitted curve, though single readings scatter. For the sample, actives were picked, then their nearest neighbours and some compounds at random.

Molecular target: Beta-2 adrenergic receptor (Homo sapiens) (UniProt P07550)
Sequence (P07550 whole entry, looked up): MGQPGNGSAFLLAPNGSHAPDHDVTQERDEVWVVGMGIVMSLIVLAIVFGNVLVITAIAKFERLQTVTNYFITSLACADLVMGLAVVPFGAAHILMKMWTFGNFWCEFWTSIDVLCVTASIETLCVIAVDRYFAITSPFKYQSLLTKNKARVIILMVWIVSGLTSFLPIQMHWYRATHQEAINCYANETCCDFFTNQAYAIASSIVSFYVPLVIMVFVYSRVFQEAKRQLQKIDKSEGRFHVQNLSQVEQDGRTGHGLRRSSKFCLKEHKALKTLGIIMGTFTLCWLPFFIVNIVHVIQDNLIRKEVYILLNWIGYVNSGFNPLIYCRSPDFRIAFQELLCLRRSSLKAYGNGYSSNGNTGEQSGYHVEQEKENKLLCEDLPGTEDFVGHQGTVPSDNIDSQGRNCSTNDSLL
Experiment: qHTS assay of beta-arrestin-biased ligands of beta2-adrenergic receptor; further: nearly all actives have a fitted effect of over 65% in size
Conditions: beta-arrestin recruitment to beta2AR, cell-based reporter; series mostly up to 46.1 µM
Excerpt: NIH Molecular Libraries Probe Production Network [MLPCN]
NIH Chemical Genomics Center [NCGC]
PI: Bryan Roth and Bob Lefkowitz
The concept of biased agonism is an emerging concept of molecular pharmacology which proposes that seven transmembrane receptors (7TMRs) or G protein-coupled receptors (GPCRs), exist in multiple signaling conformations and complexes and that ligands (either agonists or antagonists) can induce signaling biased responses for distinct signal transduction cascades.
Furthermore, accumulating evidence over the last decade has drawn attention to a novel function of beta-arrestins as signal transducers that scaffold various signaling molecules upon activation of 7TMRs. […] This beta-arrestin-biased signaling presumably leads to distinct physiological outcomes from those by G protein activation.
Additionally, the active receptor conformations which […] on this beta-arrestin signaling are likely different from those activating G protein signaling
The goal of this screening project will be to discover and optimize novel beta-arrestin-biased ligands for beta2-AR signaling. A luminescent cell-based assay for beta2-AR-mediated agonism, known as the Tango assay, has been validated in which ligand binding of a recombinant beta2-AR and subsequent recruitment of a recombinant beta-arrestin lead to the release of the transcriptional activator tTA, which upregulates transcription of a tTA-responsive luciferase gene. […] Compounds were screened as a concentration-titration series that ranged from 46 microM to 0.6 nM.
NCGC Assay Protocol Summary:
Tango cells were dispensed into white, solid, tissue-culture-treated 1536-well plates at 1500 cells/well in DMEM, containing 1% fetal bovine serum (FBS). Then, 23 nL of compounds or DMSO were delivered to each well using a pin tool. Plates were incubated at 37 degrees C, 5% CO2 for 18 hr. Then 2.5 uL luminescent substrate mix (in-house prepared: 150 mM Tris-Cl, pH 7.6, 3 mM MgCl2, 1% Triton X-100, 5 mM DTT, 0.5 mM CoA, 0.15 mM ATP, 0.44 mM D-luciferin, final concentrations) was added to each well. Plates were then incubated for 15 minutes at room temperature, and subsequently measured on a ViewLux plate reader for luminescent signal using a clear filter with a 10 second exposure and 2x binning. The %Activity was determined from the corrected luminescence values.
Concentration-response curves were fitted to the signals arising from the resulting luminescence. The concentration-effect curves were then classified based on curve quality (r2), response magnitude and degree of measured activity, and compounds were subsequently categorized based on their curve class.
Keywords: biased agonism, beta2-AR, beta-arrestin, GPCR, 7TMR, Tango, luminescence, MLSMR, MLPCN, NIH Roadmap, qHTS, NCGC
Potency means the concentration at half of the fitted maximal effect.

Compound	Potency
Cc1ccc(SCC(=O)NNC(=O)c2ccc(S(C)(=O)=O)cc2)cc1	inactive
Cc1ccc(/C=N/NC(=O)CN2CCN(Cc3ccccc3)CC2)s1	inactive
COc1ccccc1CNS(=O)(=O)CC12CCC(CC1=O)C2(C)C (stereo unspecified)	inactive
[O-][N+]12CCCCC1CCCC2CO (stereo unspecified)	inactive
Cc1ccccc1NC(=O)C(C)OC(=O)CCC(=O)N(CC(C)C)c1c(N)n(CC(C)C)c(=O)[nH]c1=O (stereo unspecified)	inactive
CC(=O)N/C(=C\c1ccccc1)C(=O)OC(C)C(=O)N(C)c1ccccc1 (stereo unspecified)	inactive
FC(F)(F)c1cc(C(F)(F)F)c2ccc(N3CCN(c4ccccc4)CC3)nc2n1	inactive
COc1ccc2ccccc2c1CNCc1ccccn1	inactive
CC(=O)Oc1ccc(-c2cccc(C(=O)N3CCCCC3)c2)cc1	inactive
Cc1cc(NC(=O)CSc2nccn2-c2ccc([N+](=O)[O-])cc2)no1	inactive
COc1ccc(N=Nc2c(-c3ccc(OC)cc3)[nH]oc2=O)cc1	inactive
CCC(C)NC(=O)c1nn(C)c(=O)c2ccccc12 (stereo unspecified)	inactive
CC1CN(CCCOc2ccccc2-c2ccccc2)CC(C)O1 (stereo unspecified)	inactive
CCOC(=O)C1CCN(C(=O)COC(=O)C2CCN(S(=O)(=O)c3ccc4c(c3)OCCO4)CC2)CC1	inactive
Cc1ccc(C(=O)N2CC(=O)Nc3ccc(F)cc3C2c2ccc(F)cc2)cc1 (stereo unspecified)	inactive
CCOc1ccc(OCC)c(NC(=O)CSc2nnc(Cn3cnc4ccccc43)n2C)c1	inactive
CC(C)[C@H](NC(=O)c1ccc(F)cc1)C(=O)OCC(=O)NC(=O)c1cccn1C	inactive
CC(C)OCCCNC(=O)c1ccc(C2SCC(=O)N2Cc2ccco2)cc1 (stereo unspecified)	inactive
COc1ccc(Cn2c(-c3ccc(Cl)cc3)c[n+]3ccccc23)cc1	inactive
O=C(Nc1c(-c2ccccc2)nc2c(Br)cc(Br)cn12)c1ccco1	inactive
COc1ccc(Cl)cc1S(=O)(=O)N1CCC(O)(c2ccc(Cl)cc2)CC1	inactive
COc1cc(NC(=O)c2ccc(-c3csc(C)n3)cc2)c(OC)cc1Cl	inactive

Compound	Potency
N#C/C(=C\c1cccnc1)C(=O)Nc1ccc(SC(F)F)cc1	inactive
COc1ccc(CNS(=O)(=O)c2cc3c4c(c2)CCN4C(=O)CC3)cc1	inactive
O=C(Cn1nnc2ccccc2c1=O)Nc1cc(C(F)(F)F)ccc1N1CCOCC1	inactive
O=C(Cc1ccc(Cl)cc1)NC(=S)Nc1ccccc1O	inactive
Cc1ccccc1CCNC(=O)C1CCC(=O)N(Cc2ccc(Cl)cc2)C1 (stereo unspecified)	inactive
Cc1ccc(NC(=O)CN(C)C(=O)COC(=O)c2nccnc2N)cc1	inactive
C=CCNC(=S)N/N=C/c1ccc(OCc2ccccc2)cc1	inactive
COc1ccc(OC)c(CNC(=O)Cn2nc(C)c3c(C)n(-c4ccc(C)cc4)nc3c2=O)c1	inactive
Oc1ccc(N=Cc2sc3ccccc3c2Cl)cc1	13 µM (active)
CC1(C)O[C@H]2CC(=O)OCC23[C@H]2CC[C@@]4(C)[C@H](c5ccoc5)OC(=O)[C@H]5O[C@]54[C@]2(C)C(=O)C[C@@H]13 (stereo partly specified)	inactive
CNc1nccc(-c2ccc(Cl)cc2)c1C#N	inactive
CCN(Cc1ccccc1)C(=O)CSc1nc(C)cc2c1C(=O)OC2	inactive
O=C(CCn1nnnc1CN1CCOCC1)N1CCC(c2ccccc2Cl)C1 (stereo unspecified)	inactive
CC1CCCC(NC(=O)c2cc(-c3ccncc3)nc3ccccc23)C1C (stereo unspecified)	inactive
O=C(c1cc2ccccc2o1)N1CCN(c2cccc(C(F)(F)F)c2)CC1	inactive
COc1ccc(NC(=O)Cn2c(-c3ccc(OC)cc3)cn(-c3ccc(C)cc3)c2=O)cc1	inactive
Cc1ccc(C(C(=O)NCC2CCCO2)N(C(=O)c2snc(C(N)=O)c2N)c2ccc(C(C)C)cc2)o1 (stereo unspecified)	inactive
COc1ccc([N+](=O)[O-])cc1NC(=O)C(C)OC(=O)C1c2ccccc2Oc2ccccc21 (stereo unspecified)	inactive
CCOC(=O)CC1COCCN1C(=O)c1cc(COc2ccc(F)c(F)c2)on1 (stereo unspecified)	inactive
CCOC(=O)N1CCC(NC(=O)CCc2cn(C)c3ccccc23)CC1	inactive
CC1(C)CC(=O)C(C=NCc2cccnc2)=C(O)C1	inactive
CCOC(=O)c1sc(N)c(C#N)c1COC(=O)C1=COCCO1	inactive

Compound	Potency
CC(C)(C)CC(C)(C)NCC(O)COCCOc1ccc(Br)cc1 (stereo unspecified)	inactive
CC1CC(c2ccccc2)n2nc(NC(=O)c3cccs3)nc2N1 (stereo unspecified)	inactive
CC(=O)c1cccc(NC(=O)CN2C(=O)c3cccnc3Oc3ccc(Cl)cc32)c1	inactive
CCN(CC)Cc1csc2ccc(Br)cc12	inactive
C=CCn1c(SCC(=O)NC23CC4CC(CC(C4)C2)C3)nc(O)cc1=O	inactive
COc1ccc(C(=O)N(CCN2CCOCC2)CC(=O)NC2CCCC2)cc1OC	inactive
Cc1ccc(NN=Nc2nc3c([nH]2)c(=O)n(C)c(=O)n3C)cc1	inactive
COc1ccc(CNC(=O)C(C)NCc2ccccc2Cl)cc1 (stereo unspecified)	inactive
COc1ccccc1OCc1ccc(C(=O)NC(C)c2ccccc2)o1 (stereo unspecified)	inactive
COC(=O)C1(C)NC(c2ccc(C)cc2)C2C(=O)N(c3ccc(F)cc3)C(=O)C21 (stereo unspecified)	inactive
CCOc1ccc2c(c1)c(=O)c(S(=O)(=O)c1ccc(C)cc1)cn2CC	inactive
CN(C(=O)CSc1nnc(-c2ccc(C(C)(C)C)cc2)n1C)C1CCS(=O)(=O)C1 (stereo unspecified)	inactive
O=C(COc1ccc(Cl)cc1)NCc1nnc(SCC(=O)NCC2CCCO2)o1 (stereo unspecified)	inactive
CC1Cc2ccccc2N1C(=O)Cn1cnc2ccccc2c1=O (stereo unspecified)	inactive
O=C(CSc1ccc(-c2ccc(-n3cccn3)cc2)nn1)Nc1ccc([N+](=O)[O-])cc1	inactive
COC/C=C/C1=CC2=CC(=O)C(C)(OC(=O)CCC(=O)OC)C(=O)C2=CO1 (stereo unspecified)	inactive
Cc1nc2scc(-c3cccs3)c2c(=O)n1N	inactive
CC(C)CC[n+]1ccn(C2=C([O-])c3ccccc3C(=O)/C2=N\S(=O)(=O)c2ccccc2)c1	inactive
CC1CCN(c2oc(-c3ccccc3F)nc2C#N)CC1	inactive
CN(CC(=O)Nc1ccc(F)c(F)c1F)C(=O)Cn1cnc2c1c(=O)n(C)c(=O)n2C	inactive
CC(C)C(c1nnnn1C(C)(C)C)N1CCN(Cc2cccnc2)CC1 (stereo unspecified)	inactive
CCN(CC(=O)Nc1ccccc1C(F)(F)F)C(=O)CSCc1c(C)noc1C	inactive
